Source: PubChem BioAssay (National Center for Advancing Translational Sciences (NCATS))
A selection: hits, their analogues and other compounds. The true share with any hit is near 4.6%.
D1 ag – agonists of human D1 dopamine receptor; HEK293 T-REx D1 cells, calcium flux, agonist mode; activation, % at 2 µM; actives 1% (n = 360,000); AID 504660; further: 0% is about no effect
Target sequence (P21728 whole entry, looked up): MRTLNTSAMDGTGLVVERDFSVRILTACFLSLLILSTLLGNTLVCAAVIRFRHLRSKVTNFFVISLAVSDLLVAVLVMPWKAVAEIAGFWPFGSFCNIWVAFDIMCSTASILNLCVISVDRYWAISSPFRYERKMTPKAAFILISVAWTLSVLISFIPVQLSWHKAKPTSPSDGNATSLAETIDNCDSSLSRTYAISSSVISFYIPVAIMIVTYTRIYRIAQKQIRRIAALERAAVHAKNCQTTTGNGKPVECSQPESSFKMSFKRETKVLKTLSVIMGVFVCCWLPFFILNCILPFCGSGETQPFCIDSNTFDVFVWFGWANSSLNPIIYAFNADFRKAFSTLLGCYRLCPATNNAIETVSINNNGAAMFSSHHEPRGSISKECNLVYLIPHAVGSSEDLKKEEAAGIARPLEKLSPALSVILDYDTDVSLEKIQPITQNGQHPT
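Tetracycline-induced HEK293 TREx D1 cells, force-coupled to calcium signalling, were dye-loaded with a no-wash calcium kit. Compound was pin-added after a 10 s baseline. Fluorescence was read kinetically at 1 cycle/s for 180 s, with calcium rises flagged as agonism.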
D1 antagonist – antagonists of human D1 dopamine receptor; P21728; HEK293 TREx D1 cells, calcium flux, dopamine EC80; stronger effect = lower value; activity change, negative = inhibition, % at 10 µM; actives 3.2% (n = 360,000); AID 504652; in the data active means activity change below about -30%; further: on the % scale 0 is the no-effect control and ±100 the full control effect
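Kinetic fluorescence of a calcium dye serves as the read-out. D1-expressing Hek293 Trex cells, induced overnight at 30 C, are exposed to compound for 180 s before an EC80 dopamine addition, then read 180 s further.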
D1 PAM – potentiators of human D1 dopamine receptor; P21728; HEK293 TREx D1 cells, calcium flux, dopamine EC20 potentiation; potentiation, % at 10 µM; actives 0.036% (n = 360,000); AID 504651; in the data active means potentiation above about 30%; further: 0% is about no effect
TRHR PAM – allosteric enhancers of human TRH receptor. P34981. TRHR cells, fluo-8 calcium fluorescence, EC20 TRH enhancement. enhancement, % at 2 µM. actives 0.66% (n = 360,000); in the data active means enhancement above about 30%; further: 0% is about no effect
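TRHR-expressing cells loaded with fluo-8 calcium dye were read kinetically (ex 480/em 530) during compound addition, then stimulated with an EC20 of TRH (10 nM final). Enhancement of the Gq-mediated intracellular calcium response was scored.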
TRHR agonist – activates the human TRH receptor; actives 0.18% (n = 360,000); TRHR cells, calcium flux fluo-8, FDSS agonist mode; P34981; activation, % at 2 µM; further: 0% is about no effect
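Read-out: compound-evoked intracellular calcium rise in TRHR cells, fluo-8 dye, kinetic FDSS fluorescence at 1 s/cycle following a 10-cycle baseline. Cells cultured overnight before dye loading (30 min–1.5 h, RT).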
* marks the source's active call; other numbers are inactive results; ! = repeats disagree. Unless noted, no stated cut-off is given here; in the data, active means activation above about 30%; inactive means the rest.

CC(=O)c1ccc(NC(=O)CSc2nc(-c3ccc(C)cc3)nc3c2c(=O)n(C)c(=O)n3C)cc1 was read as D1 ag 3.5, D1 antagonist 4.8, D1 PAM -2.5, TRHR PAM -1.7 and TRHR agonist 0.5.
Screening COc1ccc(CNC(=O)c2ccc(CS(=O)Cc3ccccc3Cl)o2)cc1 (configuration not stated) returned D1 ag 1.9, D1 antagonist 6.3, D1 PAM -3.0, TRHR PAM 1.6 and TRHR agonist -0.3.
`Cn1cnnc1SCC(=O)Nc1ccc(C#N)cc1` gave D1 ag -0.2, D1 antagonist -36.5*, D1 PAM -3.5, TRHR PAM -0.5 and TRHR agonist 0.9.
`CC1CCN(C(=O)C2CCCN(c3ncnc4c3nc3n4CCCCC3)C2)CC1` (configuration not stated) gave D1 ag 0.3, D1 antagonist -37.3*, D1 PAM 0.0, TRHR PAM -4.0 and TRHR agonist 0.2.
Cc1ccc(NC(=O)C(NC2CCCc3ccccc32)c2ccccc2)c([N+](=O)[O-])c1 (configuration not stated) was read as D1 ag 3.9, D1 antagonist 14.7, D1 PAM 1.6, TRHR PAM 4.9 and TRHR agonist 0.4.
CCOc1ccc(S(=O)(=O)NCCC(=O)N(C)CC(=O)Nc2ccc(OC)cc2)cc1 was read as D1 ag 1.6, D1 antagonist -43.3*, D1 PAM -11.4, TRHR PAM 15.4 and TRHR agonist 0.1.
`O=C1CCc2cc(OCCCCc3nnnn3C3CCCCC3)ccc2N1` gave D1 ag 8.5, D1 antagonist -42.5*!, D1 PAM -3.1, TRHR PAM 5.5 and TRHR agonist -2.3.
For Cc1ccc(C(=O)NCCSc2c(C)[nH]c3ccccc23)cc1[N+](=O)[O-] the results were D1 ag -0.4, D1 antagonist -69.7*, D1 PAM -11.1, TRHR PAM -1.6 and TRHR agonist -0.2.
Screening Cn1c(=O)n(C)c2cc(/C=C(/C#N)C(=O)NCc3ccco3)ccc21 returned D1 ag -0.6, D1 antagonist 2.9, D1 PAM -3.2, TRHR PAM 9.8 and TRHR agonist 0.3.
Screening Oc1c(C(c2ccccc2)N2CCN(Cc3ccccc3)CC2)sc2nc(-c3ccco3)nn12 (configuration not stated) returned D1 ag -2.4, D1 PAM -1.8, TRHR PAM 12.3 and TRHR agonist -0.7.
COc1cccc2sc3ccc(NCc4ccc5c(c4)OCO5)cc3c(=O)c12 was read as D1 ag 30.7*, D1 antagonist 0.2, D1 PAM 2.6, TRHR PAM 0.9 and TRHR agonist 13.4.
Screening COc1ccccc1-c1noc(-c2ccc(NC3CCCCC3)c([N+](=O)[O-])c2)n1 returned D1 ag 3.9, D1 antagonist -1.1, D1 PAM -0.8, TRHR PAM -4.9 and TRHR agonist 0.8.
`O=C(NCc1ccccc1)C(=O)Nc1nccs1` gave D1 ag 0.9, D1 antagonist -28.2, D1 PAM -1.4, TRHR PAM 34.4* and TRHR agonist 0.3.
`Cc1cc(C)nc(OC(=O)c2c(Cl)cc(Cl)cc2Cl)n1` gave D1 ag 2.6, D1 antagonist -11.3, D1 PAM -2.5, TRHR PAM 30.2* and TRHR agonist -0.6.
For Cc1cc(N2CCCCC2)nc(NCc2ccccc2)n1 the results were D1 ag 81.1*, D1 antagonist -50.3*, D1 PAM -8.4, TRHR PAM -18.7 and TRHR agonist 14.9.
For CCCCN(CC)C(=O)Nc1ccc2c(c1)N(C)C(=O)c1ccccc1S2 the results were D1 ag 2.1, D1 antagonist -3.2, D1 PAM -5.0, TRHR PAM 0.1 and TRHR agonist -0.3.
`CC1(C)N([O-])C2=C(c3ccccc3C2=O)[N+](=O)C1(C)C` gave D1 ag 1.9, D1 antagonist -32.2*, D1 PAM -2.1, TRHR PAM 0.5 and TRHR agonist 0.3.
NS(=O)(=O)c1ccc(CCNC(=O)CN2CCC(Cc3ccccc3)CC2)cc1 was read as D1 ag 18.9, D1 antagonist -44.4*, D1 PAM -4.5, TRHR PAM 4.1 and TRHR agonist -0.2.
Screening CC1Cc2ccccc2N1CC(=O)N(C)c1c(N)n(Cc2ccccc2)c(=O)[nH]c1=O (configuration not stated) returned D1 ag 3.9, D1 antagonist -7.8, D1 PAM -2.0, TRHR PAM -1.8 and TRHR agonist 1.5.
`COc1cc(S(=O)(=O)n2ccnc2C(C)C)ccc1Br` gave D1 ag -0.4, D1 antagonist 1.2, D1 PAM -1.9, TRHR PAM 6.2 and TRHR agonist 0.6.
For O=C(NC1CCCCC1)c1ccc2c(c1)N(Cc1cccc(F)c1)C(=O)c1ccccc1S2 the results were D1 ag 3.5, D1 antagonist -15.5, D1 PAM 0.6, TRHR PAM 0.5 and TRHR agonist 0.9.
`O=C(CNC(=O)[C@@H]1Cc2ccccc2CN1)NCc1ccco1` gave D1 ag 0.1, D1 antagonist 5.0, D1 PAM 1.1, TRHR PAM -0.3 and TRHR agonist 0.0.
C#CCOCCOCCOCCNc1nc(N2CCN(C(=O)CCCCCCCCCCNC(=O)[C@@H](CCC(=O)O)n3cc(CCCCCN)nn3)CC2)nc(N2CCN(C(=O)CCCCCCCCCCNC(=O)[C@H](CCCCN)n3cc(C[C@@H](C)CC)nn3)CC2)n1 was read as D1 ag 65.3*, D1 antagonist 67.1, D1 PAM 44.1*, TRHR PAM 4.8 and TRHR agonist 2.3.
For O=C(NC(=S)NCc1nc2ccccc2[nH]1)c1ccc(F)cc1 the results were D1 ag -0.8, D1 antagonist -67.6*, D1 PAM -6.5, TRHR PAM 2.5 and TRHR agonist -1.0.
Screening CCCC(=O)N(c1ccc2oc(C)c(C(C)=O)c2c1)S(=O)(=O)c1ccc(C)cc1 returned D1 ag 1.3, D1 antagonist 2.8, D1 PAM -5.2, TRHR PAM 0.4 and TRHR agonist -0.3.
For CSc1ccccc1C(=O)Nc1cc2c(cc1C(=O)O)OCCCO2 the results were D1 ag 1.8, D1 antagonist -8.2, D1 PAM -2.6, TRHR PAM 2.3 and TRHR agonist -0.4.
`CC1CC(C)CN(C(=O)C2CC(=O)N(c3ccc4c(c3)OCCO4)C2)C1` (configuration not stated) gave D1 ag 1.4, D1 antagonist 4.3, D1 PAM -0.2, TRHR PAM -3.0 and TRHR agonist 0.2.
For Cc1cccc(-c2nc(CN3CCN(Cc4cccc(F)c4)CC3)c(C)o2)c1 the results were D1 ag 1.8, D1 antagonist 0.9, D1 PAM -4.8, TRHR PAM 31.4* and TRHR agonist 0.0.
CN(C)S(=O)(=O)N1CCC(Oc2ccc(C(=O)N3CCCCCCC3)cc2)CC1 was read as D1 ag 22.7, D1 antagonist -34.9*, D1 PAM -7.6, TRHR PAM 12.5 and TRHR agonist 0.3.
`O=C(COC(=O)C1CC1)Nc1ccc(Oc2ccccc2)cc1` gave D1 ag 4.2, D1 antagonist -35.3*, D1 PAM -6.7, TRHR PAM -1.3 and TRHR agonist -0.7.
Cn1nnnc1SCC(=O)Nc1ncc(Cl)cc1Cl was read as D1 ag 1.9, D1 antagonist 2.6, D1 PAM 7.8, TRHR PAM -3.8 and TRHR agonist 1.0.
